This passage reports growth results from PubChem BioAssay (NCI).

Compounds without any hit were thinned out: in the full panel of roughly 83,000, 20% have a hit.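 Percent growth is the endpoint: 0 to 100 indicates growth inhibition (40 means 60% inhibition), 0 means no net growth, and negative values indicate cell death.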 A number with no mark means an inactive call. Active and inactive are the calls of the source. The calls were made as follows: active = growth percent below 10; inactive = the rest.

Common to all, as to assay: NCI-60 one-dose screen, 48 h (100 = growth as untreated, 0 = no growth, -100 = all killed)
Holding throughout (settings): 10 µM unless noted

The subject of assay [1] is DU-145 prostate.
Assay [2] concerns K-562 leukemia.
The subject of assay [3] is MALME-3M melanoma.
Assay [4] concerns MDA-MB-231 breast.
Assay [5] has as its system RXF 393 renal.
Assay [6] concerns SF-268 CNS.
Assay [7] has as its system SF-295 CNS.
The test system of assay [8] is SF-539 CNS.
Assay [9] relates to UACC-257 melanoma.
Assay [10] has as its system M14 melanoma.
Assay [11] deals with HCT-15 colon.
Assay [12] relates to HT29 colon.
The test system of assay [13] is SNB-75 CNS.
The subject of assay [14] is SNB-19 CNS.
Assay [15] concerns U251 CNS.
In assay [16] the test system is PC-3 prostate.
The subject of assay [17] is SK-MEL-5 melanoma.
Assay [18] has as its system UACC-62 melanoma.
Assay [19] deals with LOX IMVI melanoma.
Assay [20] concerns SK-MEL-28 melanoma.

On to `C=C(C)[C@@H]1CC[C@]2(C(=O)NC3CCCCC3)CC[C@]3(C)[C@H](CC[C@@H]4[C@@]5(C)CCCNC(C)(C)[C@@H]5CC[C@]43C)[C@@H]12`, for which the growth in [1] was 59%; in assay [2], -8.4% (active); in [3], -6.88% (active); in [4], 52.7%; in assay [5] it was 56.6%; in assay [6], 78.4%. Moreover, the growth is 96.9% in assay [7]; 63.4% in assay [8]; -9.57% (active) in assay [9]; -52.3% (active) in assay [10]; -26.8% (active) in assay [11]; 2.51% (active) in assay [12]. Besides, the growth in [13] is 93.9%; in [14] it was 84.3%; in assay [15] it was 14.9%; in assay [16], 49.7%; in assay [17], 6.77% (active); in [18], 11.7%. Besides, the growth is -91.8% (active) in [19] and 56.6% in assay [20].

Regarding `O=C(N/N=C/c1ccncc1)c1ccc(C(F)(F)F)nc1Nc1cccc(C(F)(F)F)c1`, the growth is 40.6% in assay [1]; 13.9% in assay [2]; 4.45% (active) in [3]; 21.1% in assay [4]; -8.63% (active) in assay [5]; 23.4% in [6]. Moreover, the growth was -24.1% (active) in [7]; 26.1% in assay [8]; 21.9% in [9]; 25.4% in assay [10]; 13.1% in assay [11]; 23.1% in [12]. For the same compound, the growth in assay [13] is 46.7%; in assay [14], 36%; in [15] it was 8.49% (active); in assay [16], 20.5%; in [17], 10%; in assay [18] it was 15.1%. The growth was 20.5% in assay [19] and 44.9% in assay [20].

Turning to `Cc1cc(N2CCCC2)nc(NCc2cc(Nc3ccnc4cc(Cl)ccc34)ccc2F)n1`, the growth in [1] is -65.9% (active); in assay [2], -31.9% (active); in assay [3], -66.9% (active); in assay [4] it was -69.8% (active); in [5] it was -64.9% (active); in assay [6], -56.2% (active). In addition, the growth in assay [7] is -87.5% (active); in [8] it was -70.4% (active); in assay [9] it was -64% (active); in [10] it was -80.3% (active); in [11] it was -74.3% (active); in assay [12], -41.6% (active). The growth was -90.7% (active) in assay [13]; 1.18% (active) in assay [14]; -89.7% (active) in assay [15]; -38.8% (active) in assay [16]; -98.6% (active) in [17]; -77.8% (active) in [18]. Besides, the growth is -92.9% (active) in assay [19] and -71.4% (active) in assay [20].

Take `C=CCn1c(C)nc2cc(Nc3nc(N4CCCC4)nc4ccccc34)ccc21`: the growth in assay [1] was 73.8%; in assay [2], 1.94% (active); in assay [3], 122%; in assay [4], 42%; in assay [5] it was 52.4%; in [6], 86.9%. Further, the growth in assay [7] is 83.7%; in [8], 90.1%; in assay [9], 115%; in assay [10], 89.7%; in assay [11], 79.4%; in assay [12] it was 5.63% (active). Besides, the growth was 83.6% in assay [13]; 107% in assay [14]; 96.6% in assay [15]; 98.7% in assay [16]; 62.4% in assay [17]; 113% in [18]. Also, the growth in assay [19] was 2.4% (active); in assay [20], 80.1%.

Regarding `COc1ccc2c(c1)O/C(=C\c1cccc(OCC(=O)Nc3nc4ccccc4s3)c1)C2=O`, the growth in assay [1] is 28.6%; in [2], 5.15% (active); in assay [3] it was -43.8% (active); in assay [4] it was 74.8%; in assay [5], -29.3% (active); in assay [6] it was 24.2%. The growth was 99.7% in assay [7]; 97.6% in [8]; 106% in assay [9]; 42.9% in assay [10]; 81.5% in [11]; 110% in assay [12]. Moreover, the growth in [13] is 102%; in assay [14], 83.6%; in [15], 70.5%; in assay [16], 35%; in [17], 96.7%; in assay [18], 83.9%. Besides, the growth in assay [19] is -85% (active); in [20] it was 96.7%.

For `Clc1cc(Cl)cc(Nc2ccc3cc(OCCCN4CCOCC4)ccc3n2)c1`, the growth is 40.6% in [1]; -27.3% (active) in [2]; 66.5% in [3]; -5.22% (active) in assay [4]; 5.08% (active) in assay [5]; 46.9% in [6]. Besides, the growth is -59.7% (active) in assay [7]; 9.86% (active) in [8]; 49% in assay [9]; 12.6% in assay [10]; 7.18% (active) in [11]; -39.5% (active) in [12]. The growth was 11% in assay [13]; 38.5% in assay [14]; 2.35% (active) in [15]; 21.8% in assay [16]; 71% in assay [17]; 12.9% in assay [18]. For the same compound, the results for the growth in [19] and in [20] were -77.6% (active) and 27.8%, respectively.

As for `O=C(Nc1ccc(-n2cc(-c3ccncc3)c(-c3ccc(Cl)c(O)c3)n2)cc1)N1CCOCC1`, the growth in assay [1] was 109%; in assay [2] it was 89.9%; in assay [3] it was 92.1%; in [4], 105%; in assay [5], 135%; in assay [6], 99.9%. Besides, the growth is 96.4% in assay [7]; 92.7% in assay [8]; 109% in assay [9]; 97% in [10]; 102% in [11]; 98.1% in assay [12]. Also, the growth was 93.3% in assay [13]; 103% in assay [14]; 96.9% in assay [15]; 87.4% in assay [16]; 99.1% in assay [17]; 101% in assay [18]. For the same compound, the growth in [19] is 98%; in assay [20], 100%.

On to `Cc1ccc(-n2nc3c(c(C#N)c2=O)CC(c2ccccc2Cl)C([N+](=O)[O-])=C3O)cc1` (stereo not given), for which the growth is 107% in assay [1]; 81.7% in assay [2]; 101% in assay [3]; 82.4% in assay [4]; 101% in assay [5]; 90% in [6]. Moreover, the growth in assay [7] is 101%; in assay [8], 99.8%; in assay [9], 102%; in [10] it was 99.6%; in assay [11] it was 61.3%; in assay [12], 118%. For the same compound, the growth in assay [13] was 75.1%; in [14] it was 97.1%; in assay [15], 90%; in assay [16], 66.6%; in assay [17], 75%; in [18], 84.3%. For the same compound, the growth was 81.4% in assay [19] and 106% in assay [20].

Take `O=C(CSc1nnc(-c2ccc(NC(=O)c3cccnc3)cc2)o1)N[C@@H](Cc1ccc(O)cc1)C(=O)O`: the growth in assay [1] is 117%; in assay [2], 93.6%; in assay [3], 102%; in [4], 97.7%; in assay [5], 109%; in assay [6] it was 107%. Besides, the growth was 108% in [7]; 102% in [8]; 99.7% in [9]; 100% in assay [10]; 113% in assay [11]; 106% in [12]. For the same compound, the growth in assay [13] was 98.9%; in assay [14] it was 96.7%; in assay [15] it was 103%; in assay [16] it was 101%; in assay [17] it was 100%; in assay [18], 92.8%. The values for the growth in assay [19] and in assay [20] were 104% and 108%, respectively.

On to `C[C@@H]1N=C(c2ccc3ccccc3n2)Nc2nc3ccccn3c2C1=O`, for which the growth in assay [1] was 107%; in assay [2], 102%; in assay [3], 92.4%; in assay [4] it was 79.4%; in assay [5] it was 119%; in assay [6] it was 101%. Also, the growth is 90.4% in assay [7]; 86.7% in assay [8]; 117% in assay [9]; 105% in assay [10]; 86.8% in [11]; 115% in assay [12]. The growth in assay [13] is 84.7%; in [14], 91.2%; in assay [15], 106%; in assay [16], 96.8%; in assay [17], 94.3%; in assay [18], 90.1%. Besides, the results for the growth in [19] and in assay [20] were 93% and 112%, respectively.

As for `COc1cc(C(=O)/C=C/c2c(C(F)(F)F)nc3sccn23)cc(OC)c1OC`, the growth in assay [1] is 10.7%; in assay [2], -16.1% (active); in assay [3] it was 78.6%; in [4] it was 29.1%; in [5] it was -55.7% (active); in assay [6], 16.1%. Further, the growth in assay [7] was -2.07% (active); in [8], -59.1% (active); in assay [9] it was 13.4%; in [10] it was -39.2% (active); in assay [11], -62.2% (active); in assay [12], -11.8% (active). The growth in [13] was 29.8%; in assay [14] it was 20.7%; in [15] it was 4.46% (active); in assay [16] it was 16.4%; in [17], 5.95% (active); in assay [18] it was -13.8% (active). Moreover, the figures for the growth in assay [19] and in [20] were -57.9% (active) and -18.4% (active), respectively.

For `O=C1NC(=Nc2ccc(Cl)cc2)S/C1=C\c1cn(-c2ccccc2)nc1-c1ccccc1`, the growth in [1] is 89%; in assay [2], 92.1%; in assay [3], 83.8%; in [4] it was 88.4%; in [5], 97%; in [6], 84.5%. Also, the growth in assay [7] is 94.5%; in assay [8], 81%; in [9], 91.6%; in [10] it was 97.1%; in [11] it was 76%; in assay [12], 77.5%. Further, the growth in [13] was 65.8%; in [14], 90.2%; in [15], 18.4%; in assay [16], 56.5%; in assay [17] it was 94.9%; in [18] it was 87.1%. The growth in assay [19] is 90.5%; in assay [20] it was 97.8%.

As for `COc1ccccc1NC(=O)N/C(N)=N/c1nc2ccccc2s1`, the growth was 19.3% in assay [1]; 12.9% in [2]; 57.6% in assay [3]; 48.1% in assay [4]; 4.12% (active) in [5]; 49.5% in assay [6]. Moreover, the growth was 39.2% in assay [7]; -31.5% (active) in assay [8]; 75.4% in assay [9]; 8.17% (active) in [10]; 16.5% in assay [11]; 8.24% (active) in assay [12]. The growth is 22.6% in assay [13]; 37.5% in assay [14]; 18.3% in assay [15]; 25% in assay [16]; 23.7% in assay [17]; 31.4% in assay [18]. Also, the growth in assay [19] was 34.3%; in [20] it was 53.4%.

For `CC(C)C(NC(=O)C1(NC(=O)OCc2ccccc2)CCCC1)C(=O)O` (stereo not given), the growth in [1] was 118%; in assay [2], 91.7%; in assay [3], 111%; in assay [4] it was 105%; in [5], 134%; in assay [6], 111%. The growth is 112% in [7]; 111% in assay [8]; 89.2% in assay [9]; 102% in assay [10]; 112% in assay [11]; 105% in [12]. In addition, the growth in assay [13] is 92.3%; in assay [14] it was 103%; in [15] it was 86.7%; in assay [16], 102%; in [17], 102%; in assay [18] it was 106%. Moreover, the growth in [19] was 90.2%; in assay [20], 107%.
